Source: the supplement of paper PMC10670038
Structures can show the parent of a compound that is named as a salt. ± gives the standard deviation of the averaged measurements. The full ranking holds about 2,000 compounds; the median of “relative cell viability vs DMSO, compound + 0.2 uM CuET” is about 1, and the lowest 2% start at about 0.25. Shown is part of a subset that was picked to be rich in the lowest values.

What follows are compounds tested on TE10 (assay: relative cell viability vs DMSO, compound + 0.2 uM CuET (fraction); TE10 is an esophageal squamous carcinoma line; higher = less cytotoxic). Details: 2 µM; co-treatment: CuET (bis(diethyldithiocarbamate)copper) 0.2 uM; 48 h.
Protocol: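 TE10 ESCC cells (1,000/well, 384-well plates) were treated with Selleck bioactive library compounds at 2 uM combined with 0.2 uM CuET (copper diethyldithiocarbamate) for 48 h. Viability was read by CellTiter-Glo and expressed relative to DMSO wells. Two technical replicates (A, B).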

SMILES	relative cell viability
O=C(O)C(Cc1ccccc1[N+](=O)[O-])=NNc1nc(-c2ccc(Cl)c(Cl)c2)cs1	1.04 ± 0.16
COc1cc(-c2ncn(/C=C\C(=O)OC(C)C)n2)cc(C(F)(F)F)c1	0.25 ± 0.0078
O=C(/C=C\n1cnc(-c2cc(C(F)(F)F)cc(C(F)(F)F)c2)n1)NNc1cnccn1	0.29 ± 0.015
O=C(/C=C/n1cnc(-c2cc(C(F)(F)F)cc(C(F)(F)F)c2)n1)N1CC(F)(F)C1	0.355 ± 0.025
C=CS(=O)(=O)NC1CCN(C(=O)CNc2cc(I)c(Cl)cc2OC)CC1 [K-Ras(G12C) inhibitor 9]	0.699 ± 0.08
O=C(NOCC1CC1)c1ccc(F)c(F)c1Nc1ccc(I)cc1Cl	0.64 ± 0.17
Cc1cccc(-c2[nH]ncc2-c2ccc3ncccc3n2)n1	1.04 ± 0.0027
CN(C)c1ccc(C(=O)NCCCCCCC(=O)NO)cc1	0.322 ± 0.042
O=C(CCCCCCNC(=O)c1cnc(N(c2ccccc2)c2ccccc2)nc1)NO [Rocilinostat (ACY-1215)]	0.8907 ± 0.0072
CC(C)(C)OC(=O)Nc1ccc(-c2cc(C(=O)NCCCCCCC(=O)NO)no2)cc1	0.244 ± 0.003
C[C@@H]1COC(Nc2ccc3ncnc(Nc4ccc(OCc5nccs5)c(Cl)c4)c3c2)=N1 [Varlitinib]	1.04 ± 0.086
S=C=Nc1cccc(NC(=S)NCCCCNC(=S)Nc2cccc(N=C=S)c2)c1	1.2 ± 0.15
C=CC(=O)Nc1cccc(Sc2nc(Nc3ccc(N4CCN(C)CC4)cc3)ncc2Cl)c1	0.846 ± 0.02
CCn1c(=O)c(-c2ccc(-c3cncs3)cc2Cl)cc2cnc(Nc3ccc(N4CCN(C)CC4)cc3)nc21	0.183 ± 0.025
C=CCn1c(=O)c2cnc(Nc3ccc(N4CCN(C)CC4)cc3)nc2n1-c1cccc(C(C)(C)O)n1	0.559 ± 0.038
COc1cc2ncnc(Oc3cccc(NC(=O)Nc4cc(C(C)(C)C(F)(F)F)on4)c3)c2cc1OC	1.1 ± 0.061
COc1cc(OC)c(NC(=O)Nc2cc(C)on2)cc1Cl	1.1 ± 0.05
CCN1C(=CC(C)=O)Sc2ccc(OC)cc21	1.11 ± 0.11
CC(CCC(=O)NCCS(=O)(=O)O)C1CCC2C3C(O)CC4CC(O)CCC4(C)C3CCC12C (stereo not drawn) [Sodium Tauroursodeoxycholate (TUDC)]	1.24 ± 0.12
O=C1C(Cl)=C(N2CCOCC2)C(=O)N1c1ccc(Cl)c(Cl)c1	1.17 ± 0.026
COc1cc(/C=C/C(=O)CC(=O)/C=C/c2ccc(O)c(OC)c2)ccc1O [Curcumin]	0.656 ± 0.023
COc1cc(/C=C/C(=O)O)ccc1O [Ferulic Acid]	1.21 ± 0.12

SMILES	relative cell viability
COc1ccc(/C=C/C(=O)C2(C(=O)/C=C/c3ccc(OC)c(OC)c3)CCCCC2)cc1OC	0.238 ± 0.01
O=C1c2c(O)cccc2C([C@@H]2O[C@H](CO)[C@@H](O)[C@H](O)[C@H]2O)c2cc(CO)cc(O)c21 (stereo partly drawn) [Aloin]	1.1 ± 0.12
N#Cc1ccc(COC[C@H]2O[C@@H](n3c(NCc4ccc(Cl)c(Cl)c4)nc4c(N)ncnc43)[C@H](O)[C@@H]2O)cc1	0.939 ± 0.0025
CCOc1ccccc1OC(c1ccccc1)C1CNCCO1 (stereo not drawn) [Reboxetine mesylate]	1.2 ± 0.37
c1ccc(Cn2c(-c3ccc(OCC(C4CCNCC4)n4c(-c5ccccc5)nc5ccccc54)cc3)nc3ccccc32)cc1 (stereo not drawn) [Deltarasin]	0.9797 ± 0.0069
CC1(C)C=C(CN2C/C(=C\c3ccc(F)cc3)C(=O)/C(=C/c3ccc(F)cc3)C2)C(C)(C)N1O	0.216 ± 0.0066
CC(C)(C)Cn1c(N)nc2ccc(-c3[nH]c(C(C)(C)C)nc3-c3ccc(F)cc3)nc21	1.34 ± 0.083
CCOC(=O)C1=C(C)NC(C)=C(C(=O)OCC)C1c1ccccc1/C=C/C(=O)OC(C)(C)C [Lacidipine]	0.785 ± 0.011
COc1ccc(COc2ccc(Cc3cnc(N)nc3N)cc2OC)cc1	1.024 ± 0.0044
Cn1c(=O)cc(N2CCC[C@@H](N)C2)n(Cc2cc(F)ccc2C#N)c1=O [Trelagliptin]	1.17 ± 0.22
CC(C=CC(=O)NO)=CC(C)C(=O)c1ccc(N(C)C)cc1 (stereo not drawn) [Trichostatin A (TSA)]	0.177 ± 0.0076
CN(C(Cc1ccc(OS(=O)(=O)c2cccc3cnccc23)cc1)C(=O)N1CCN(c2ccccc2)CC1)S(=O)(=O)c1cccc2cnccc12 (stereo not drawn)	0.992 ± 0.046
CC(NC(=O)C(O)c1cc(F)cc(F)c1)C(=O)NC1C(=O)N(C)c2ccccc2-c2ccccc21 (stereo not drawn)	1.07 ± 0.058
CC(C)OC(=O)C1=CN(C(=O)c2ccc(F)c(F)c2)CC(C)(C)c2c1[nH]c1ccccc21	1.13 ± 0.041
O=C(NNc1ccccc1)c1ccncc1	1.06 ± 0.18
NNC(=O)c1ccncc1 [Isoniazid]	1.1 ± 0.14
O=C(/C=C/c1ccc2ccccc2n1)c1ccncc1	0.186 ± 0.037
Cn1c(=O)cc(N2CCC[C@@H](N)C2)n(Cc2ccccc2C#N)c1=O [Alogliptin]	1.1 ± 0.21
NCc1c[nH]c(=S)n1[C@@H]1CCc2c(F)cc(F)cc2C1 [(R)-Nepicastat HCl]	1.121 ± 0.0038
CN(C)CCSSCCNC(=O)C1CCN(C(=O)CSc2ccc(Cl)cc2)CC1	1.05 ± 0.11
Cc1cc(N2CCOCC2)cc2[nH]c(-c3c(NCC(O)c4cccc(Cl)c4)cc[nH]c3=O)nc12 (stereo not drawn)	0.799 ± 0.15
